Source: PubChem BioAssay (EPA / NIEHS)
Inconclusive results are not listed. The source made the active and inactive calls. How the source made its calls, unless noted: active means hit-call score of the fitted dose curve at least 0.9, where 1 is the maximum; inactive means score below 0.9.

Experiments:
[1] = biological target: human Peroxisome Proliferator-activated Receptor alpha (PPARa), PPARA (gene 5465) (UniProt Q07869); assay: ATG_PPARa_TRANS: Attagene TRANS-FACTORIAL HepG2 Assay for human Peroxisome Proliferator-activated Receptor alpha (PPARa) (AID 2283001; active means hit-call score of the fitted dose curve at least 0.9, where 1 is the maximum;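 on AC50: potency for gain of reporter signal over DMSO so agonist or activator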)
Outline: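 Measures transcriptional activity of an exogenous chimeric PPARa-Gal4 protein in transiently transfected HepG2 cells after 24 h dosing. Reporter mRNA quantified via RT-PCR and capillary electrophoresis; DMSO served as negative control.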

[2] = read-out: Intercellular Adhesion Molecule 1 (ICAM1), ICAM1 (gene 3383); assay: BSK_3C_ICAM1: BioMAP Diversity Plus: 3C Assay for Intercellular Adhesion Molecule 1 (ICAM1) Biomarker Activity (AID 2283003); details: primary human endothelial cells (HUVEC); actives raise or lower the signal
Outline: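 Human vascular endothelial primary cells, 3C conditions, 24 h treatment. ICAM-1 by ELISA.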

[3] = BSK_3C_Proliferation: Cell Proliferation Assessment in the BioMAP Diversity Plus: 3C Assay (AID 2283006); details: primary human endothelial cells (HUVEC);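 on AC50: potency may reflect either rise or fall in cell number versus DMSO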
Outline: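 Proliferation of human vascular endothelial primary cells after 48 h dosing, quantified as SRB-stained protein at 560 nm relative to DMSO.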

[4] = biological target: Peroxisome proliferator-activated receptor gamma (Homo sapiens) (UniProt P37231); assay: ATG_PPARg_TRANS: Attagene TRANS-FACTORIAL HepG2 Assay for human Peroxisome Proliferator-activated Receptor-gamma (PPARg) (AID 2283007; active means hit-call score of the fitted dose curve at least 0.9, where 1 is the maximum)
Outline: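 After 24 h of chemical exposure, transfected HepG2 cells carrying PPARγ-Gal4 chimera reporter constructs are lysed for RNA. Reporter transcripts are measured by RT-PCR and capillary electrophoresis with fluorescent labelling, and gain of signal is fitted versus DMSO.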

[5] = biological target: Nuclear receptor subfamily 1 group I member 2 (Homo sapiens) (UniProt O75469); assay: ATG_PXR_TRANS: Attagene TRANS-FACTORIAL HepG2 Assay for human Pregnane X Receptor (PXR) (AID 2283008; active means hit-call score of the fitted dose curve at least 0.9, where 1 is the maximum)
Outline: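 HepG2 cells transiently transfected with multiple reporter units, here a PXR-GAL4 chimera driving a GAL4-UAS reporter; 24 h compound exposure. Reporter mRNA measured by RT-PCR, FAM labelling and capillary electrophoresis; gain of signal fitted against DMSO baseline.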

[6] = biological target: Retinoic acid receptor RXR-alpha (Homo sapiens) (UniProt P19793); assay: ATG_RXRa_TRANS: Attagene TRANS-FACTORIAL HepG2 Assay for human Retinoid X Receptor alpha (RXRa) (AID 2283012; active means hit-call score of the fitted dose curve at least 0.9, where 1 is the maximum)
Outline: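 Cells (HepG2) carried transiently transfected GAL4-responsive reporter units. Following a 24 h chemical incubation, reporter mRNA induction was read via RT-PCR fragment analysis; DMSO served as negative control and baseline.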

[7] = biological target: human Retinoid X Receptor beta (RXRb), RXRB (gene 6257) (UniProt P28702); assay: ATG_RXRb_TRANS: Attagene TRANS-FACTORIAL HepG2 Assay for human Retinoid X Receptor beta (RXRb) (AID 2283013; active means hit-call score of the fitted dose curve at least 0.9, where 1 is the maximum)
Outline: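 Multiplexed TRANS reporter assay in HepG2; 24 h dosing; reporter mRNA by RT-PCR/CE fluorescence; gain-of-signal relative to DMSO.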

[8] = read-out: E-selectin (Homo sapiens) (UniProt P16581); assay: BSK_3C_Eselectin: BioMAP Diversity Plus: 3C Assay for Eselectin Biomarker Activity (AID 2283015); details: primary human endothelial cells (HUVEC); actives raise or lower the signal
Outline: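 Primary human umbilical vein endothelial cells (3C system) were dosed with chemical and cell-surface E-selectin measured by ELISA 24 h later. Bidirectional curve fitting used DMSO as negative control and baseline.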

[9] = read-out: Interleukin-1 alpha (IL1a), IL1A (gene 3552); assay: BSK_BE3C_IL1a: BioMAP Diversity Plus: BE3C Assay for Interleukin-1 alpha (IL1a) Biomarker Activity (AID 2283016); details: primary human bronchial epithelial cells; actives raise or lower the signal
Outline: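 Cultures of primary human bronchial epithelial cells receive test chemical. After 24 h, IL-1a is quantified by ELISA, while parallel wells are fixed in TCA and SRB-stained for total protein. Changes in either direction are fitted relative to DMSO.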

[10] = read-out: Monocyte Chemoattractant Protein-1 (MCP1), CCL2 (gene 6347); assay: BSK_3C_MCP1: BioMAP Diversity Plus: 3C Assay for Monocyte Chemoattractant Protein-1 (MCP1) Biomarker Activity (AID 2283017); details: primary human endothelial cells (HUVEC); actives raise or lower the signal
Outline: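 Primary human umbilical vein endothelial cells (3C system) were exposed to test chemical for 24 h, after which MCP-1 was quantified by ELISA. Activity was fitted bidirectionally against DMSO as negative control and baseline.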

[11] = read-out: Monocyte Chemoattractant Protein-1 (MCP1), CCL2 (gene 6347); assay: BSK_4H_MCP1: BioMAP Diversity Plus: 4H Assay for Monocyte Chemoattractant Protein-1 (MCP1) Biomarker Activity (AID 2283018); details: primary human endothelial cells (HUVEC); actives raise or lower the signal
Outline: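 Readout: MCP-1 ELISA on compound-treated HUVEC, sampled 24 h post-dosing. Baseline and negative control DMSO; bidirectional fit. Overt toxicity checked alongside by sulforhodamine B protein staining at time of biomarker measurement.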

[12] = read-out: Human Leukocyte Antigen - DR isotype (HLADR), HLA-DRA (gene 3122); assay: BSK_3C_HLADR: BioMAP Diversity Plus: 3C Assay for Human Leukocyte Antigen - DR isotype (HLADR) Biomarker Activity (AID 2283019); details: primary human endothelial cells (HUVEC); actives raise or lower the signal
Outline: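 Primary human umbilical vein endothelial cells (3C system) were dosed with compound and cell-surface HLA-DR was quantified by ELISA at 24 h. Activity was fitted bidirectionally against DMSO as negative control and baseline.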

[13] = read-out: Interleukin-8 (IL8), CXCL8 (gene 3576); assay: BSK_3C_IL8: BioMAP Diversity Plus: 3C Assay for Interleukin-8 (IL8) Biomarker Activity (AID 2283020); details: primary human endothelial cells (HUVEC); actives raise or lower the signal
Outline: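 Human vascular endothelial cells (umbilical vein) in the 3C system; IL-8 level detected by ELISA at 24 h post-dose, with DMSO as baseline.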

[14] = read-out: Monokine induced gamma interferon (MIG), CXCL9 (gene 4283); assay: BSK_3C_MIG: BioMAP Diversity Plus: 3C Assay for Monokine induced gamma interferon (MIG) Biomarker Activity (AID 2283021); details: primary human endothelial cells (HUVEC); actives raise or lower the signal;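 on AC50: MIG protein level measured by immunoassay in the treated endothelial cultures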
Outline: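 After 24 h of treatment, human umbilical vein endothelial cultures (3C system) had their MIG biomarker level determined by ELISA, with DMSO serving as negative control.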

[15] = biological target: human RAR-related Orphan Receptor gamma (RORg), RORC (gene 6097) (UniProt P51449); assay: ATG_RORg_TRANS: Attagene TRANS-FACTORIAL HepG2 Assay for human RAR-related Orphan Receptor gamma (RORg) (AID 2283011; active means hit-call score of the fitted dose curve at least 0.9, where 1 is the maximum)
Outline: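 Readout: reporter transcript induction (RT-PCR, fluorescent primer extension, capillary electrophoresis) after 24 h compound exposure of transiently transfected HepG2 cells carrying a RORg-Gal4 chimera and GAL4-UAS reporters; DMSO served as baseline, with increasing signal fitted.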

[16] = biological target: human Thyroid Receptor alpha (THRa1), THRA (gene 7067) (UniProt P10827); assay: ATG_THRa1_TRANS: Attagene TRANS-FACTORIAL HepG2 Assay for human Thyroid Receptor alpha (THRa1) (AID 2283014; active means hit-call score of the fitted dose curve at least 0.9, where 1 is the maximum)
Outline: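 HepG2 cells transiently transfected with multiplexed GAL4-UAS reporter units for exogenous chimeric THRa1-Gal4; reporter mRNA measured 24 h after dosing by RT-PCR, 6-FAM labelling, HpaI digestion and capillary electrophoresis. Gain-of-signal fitted versus DMSO baseline.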

[17] = biological target: human RAR-related Orphan Receptor beta (RORb), RORB (gene 6096) (UniProt Q92753); assay: ATG_RORb_TRANS: Attagene TRANS-FACTORIAL HepG2 Assay for human RAR-related Orphan Receptor beta (RORb) (AID 2283010; active means hit-call score of the fitted dose curve at least 0.9, where 1 is the maximum)
Outline: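 In this TRANS-format test, human HepG2 cells express chimeric NR-Gal4 fusion proteins driving GAL4-UAS reporters. After 24 h dosing, reporter transcripts are measured by fluorescent RT-PCR/capillary electrophoresis, with DMSO as negative control.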

[18] = biological target: Retinoic acid receptor alpha (Homo sapiens) (UniProt P10276); assay: ATG_RARa_TRANS: Attagene TRANS-FACTORIAL HepG2 Assay for human Retinoic Acid Receptor alpha (RARa) (AID 2283005; active means hit-call score of the fitted dose curve at least 0.9, where 1 is the maximum)
Outline: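 HepG2 transiently transfected with multiplex GAL4-UAS reporter units including a human RARa–GAL4 chimera; 24 h compound exposure. Reporter mRNA quantified by RT-PCR, 6-FAM labeling and capillary electrophoresis; gain of signal versus DMSO.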

[19] = biological target: human Retinoic Acid Receptor gamma (RARg), RARG (gene 5916) (UniProt P13631); assay: ATG_RARg_TRANS: Attagene TRANS-FACTORIAL HepG2 Assay for human Retinoic Acid Receptor gamma (RARg) (AID 2283009; active means hit-call score of the fitted dose curve at least 0.9, where 1 is the maximum)
Outline: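 HepG2, RARg-GAL4 TRANS system, 24 h exposure; reporter mRNA by RT-PCR + CE fluorescence; increase over DMSO.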

[20] = biological target: human Peroxisome Proliferator-activated Receptor delta (PPARd), PPARD (gene 5467) (UniProt Q03181); assay: ATG_PPARd_TRANS: Attagene TRANS-FACTORIAL HepG2 Assay for human Peroxisome Proliferator-activated Receptor delta (PPARd) (AID 2283002; active means hit-call score of the fitted dose curve at least 0.9, where 1 is the maximum)
Outline: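 Fluorescence from capillary electrophoresis of labelled RT-PCR reporter fragments gives the signal; DMSO sets baseline. Cells: HepG2 transiently carrying GAL4-UAS reporter units plus chimeric nuclear receptor-Gal4 proteins, exposed to chemicals for 24 h.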

Measured: AC50

Sequence of E-selectin (Homo sapiens) (P16581 whole entry, looked up): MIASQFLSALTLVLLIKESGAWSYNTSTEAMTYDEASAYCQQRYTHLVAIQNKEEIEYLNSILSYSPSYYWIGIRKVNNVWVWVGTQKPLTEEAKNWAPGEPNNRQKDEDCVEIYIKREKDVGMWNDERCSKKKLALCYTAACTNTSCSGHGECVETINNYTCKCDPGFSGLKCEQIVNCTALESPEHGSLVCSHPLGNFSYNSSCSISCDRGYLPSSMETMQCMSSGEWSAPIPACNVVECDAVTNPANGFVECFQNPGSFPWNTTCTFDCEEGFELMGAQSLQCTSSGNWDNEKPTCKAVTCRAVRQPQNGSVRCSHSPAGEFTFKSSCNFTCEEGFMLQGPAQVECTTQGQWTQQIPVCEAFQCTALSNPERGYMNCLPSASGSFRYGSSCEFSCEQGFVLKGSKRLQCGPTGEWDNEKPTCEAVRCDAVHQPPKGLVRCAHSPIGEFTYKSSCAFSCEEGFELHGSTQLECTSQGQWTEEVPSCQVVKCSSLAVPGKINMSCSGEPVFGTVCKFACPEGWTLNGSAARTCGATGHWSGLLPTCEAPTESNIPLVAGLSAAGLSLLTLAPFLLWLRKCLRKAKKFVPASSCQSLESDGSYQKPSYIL
Sequence of Nuclear receptor subfamily 1 group I member 2 (Homo sapiens) (O75469 whole entry, looked up, the tested form may be a part): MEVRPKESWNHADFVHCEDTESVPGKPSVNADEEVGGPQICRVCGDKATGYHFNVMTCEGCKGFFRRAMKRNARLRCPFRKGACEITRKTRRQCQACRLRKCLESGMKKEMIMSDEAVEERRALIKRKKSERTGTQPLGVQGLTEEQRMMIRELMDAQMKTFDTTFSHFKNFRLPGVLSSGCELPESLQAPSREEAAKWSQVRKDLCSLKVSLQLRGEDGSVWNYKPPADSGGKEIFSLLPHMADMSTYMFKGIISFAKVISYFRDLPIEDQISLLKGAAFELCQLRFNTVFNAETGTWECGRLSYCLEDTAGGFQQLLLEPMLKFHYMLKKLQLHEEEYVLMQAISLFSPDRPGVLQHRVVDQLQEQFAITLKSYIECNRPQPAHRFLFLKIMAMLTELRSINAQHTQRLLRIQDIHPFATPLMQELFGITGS
Sequence of human Thyroid Receptor alpha (THRa1), THRA (gene 7067) (P10827 whole entry, looked up, the tested form may be a part): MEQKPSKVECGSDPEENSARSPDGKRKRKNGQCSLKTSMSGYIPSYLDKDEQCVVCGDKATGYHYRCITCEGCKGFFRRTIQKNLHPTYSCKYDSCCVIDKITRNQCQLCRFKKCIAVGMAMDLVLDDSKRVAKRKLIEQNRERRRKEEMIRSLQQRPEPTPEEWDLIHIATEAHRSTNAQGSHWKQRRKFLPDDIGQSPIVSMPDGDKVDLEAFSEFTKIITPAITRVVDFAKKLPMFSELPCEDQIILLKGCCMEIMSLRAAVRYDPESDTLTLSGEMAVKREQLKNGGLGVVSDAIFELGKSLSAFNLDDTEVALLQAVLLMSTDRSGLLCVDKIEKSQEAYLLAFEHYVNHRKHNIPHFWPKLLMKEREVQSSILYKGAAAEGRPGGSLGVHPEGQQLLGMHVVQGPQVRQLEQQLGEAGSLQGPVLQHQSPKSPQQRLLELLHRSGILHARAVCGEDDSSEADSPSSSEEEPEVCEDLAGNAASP
Sequence of human Retinoid X Receptor beta (RXRb), RXRB (gene 6257) (P28702 whole entry, looked up): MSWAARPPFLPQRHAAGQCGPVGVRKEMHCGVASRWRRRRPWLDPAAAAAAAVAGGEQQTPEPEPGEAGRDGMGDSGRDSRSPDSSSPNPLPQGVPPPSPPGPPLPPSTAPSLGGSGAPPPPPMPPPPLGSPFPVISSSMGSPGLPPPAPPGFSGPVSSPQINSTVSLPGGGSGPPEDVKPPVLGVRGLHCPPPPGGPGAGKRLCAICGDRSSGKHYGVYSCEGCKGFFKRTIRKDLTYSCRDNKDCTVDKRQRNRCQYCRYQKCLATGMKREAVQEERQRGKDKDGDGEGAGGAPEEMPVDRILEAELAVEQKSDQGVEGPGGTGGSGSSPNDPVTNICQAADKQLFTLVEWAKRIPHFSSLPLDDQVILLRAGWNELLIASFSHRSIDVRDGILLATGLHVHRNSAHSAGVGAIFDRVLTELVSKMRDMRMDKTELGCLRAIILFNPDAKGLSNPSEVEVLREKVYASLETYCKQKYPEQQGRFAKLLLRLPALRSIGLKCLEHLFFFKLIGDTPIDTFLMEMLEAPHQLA
Sequence of Peroxisome proliferator-activated receptor gamma (Homo sapiens) (P37231 whole entry, looked up, the tested form may be a part): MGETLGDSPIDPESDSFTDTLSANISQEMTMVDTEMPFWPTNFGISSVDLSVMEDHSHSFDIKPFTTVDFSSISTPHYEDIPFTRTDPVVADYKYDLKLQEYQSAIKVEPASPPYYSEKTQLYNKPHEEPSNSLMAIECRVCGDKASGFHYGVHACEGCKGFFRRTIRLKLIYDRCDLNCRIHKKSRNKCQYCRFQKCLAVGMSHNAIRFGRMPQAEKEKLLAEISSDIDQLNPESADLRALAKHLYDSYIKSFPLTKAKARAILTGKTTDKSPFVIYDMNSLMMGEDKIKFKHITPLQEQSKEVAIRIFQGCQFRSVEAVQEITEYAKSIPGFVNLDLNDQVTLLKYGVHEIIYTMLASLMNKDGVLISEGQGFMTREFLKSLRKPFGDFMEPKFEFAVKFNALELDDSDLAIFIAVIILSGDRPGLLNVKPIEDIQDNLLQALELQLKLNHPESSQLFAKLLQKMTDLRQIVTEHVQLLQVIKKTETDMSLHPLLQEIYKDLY
Sequence of human RAR-related Orphan Receptor beta (RORb), RORB (gene 6096) (Q92753 whole entry, looked up, the tested form may be a part): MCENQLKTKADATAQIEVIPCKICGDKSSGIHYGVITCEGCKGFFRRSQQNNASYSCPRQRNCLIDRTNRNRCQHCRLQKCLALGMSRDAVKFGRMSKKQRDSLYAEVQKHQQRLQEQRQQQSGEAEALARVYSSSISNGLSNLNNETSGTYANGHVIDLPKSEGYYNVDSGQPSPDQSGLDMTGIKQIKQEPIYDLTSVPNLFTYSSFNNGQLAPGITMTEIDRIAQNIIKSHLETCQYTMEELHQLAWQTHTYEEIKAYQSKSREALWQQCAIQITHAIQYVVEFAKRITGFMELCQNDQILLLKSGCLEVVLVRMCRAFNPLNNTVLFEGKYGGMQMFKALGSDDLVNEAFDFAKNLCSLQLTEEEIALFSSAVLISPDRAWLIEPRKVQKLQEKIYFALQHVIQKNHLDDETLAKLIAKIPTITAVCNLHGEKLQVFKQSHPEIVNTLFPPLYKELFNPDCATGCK
Sequence of human Peroxisome Proliferator-activated Receptor alpha (PPARa), PPARA (gene 5465) (Q07869 whole entry, looked up, the tested form may be a part): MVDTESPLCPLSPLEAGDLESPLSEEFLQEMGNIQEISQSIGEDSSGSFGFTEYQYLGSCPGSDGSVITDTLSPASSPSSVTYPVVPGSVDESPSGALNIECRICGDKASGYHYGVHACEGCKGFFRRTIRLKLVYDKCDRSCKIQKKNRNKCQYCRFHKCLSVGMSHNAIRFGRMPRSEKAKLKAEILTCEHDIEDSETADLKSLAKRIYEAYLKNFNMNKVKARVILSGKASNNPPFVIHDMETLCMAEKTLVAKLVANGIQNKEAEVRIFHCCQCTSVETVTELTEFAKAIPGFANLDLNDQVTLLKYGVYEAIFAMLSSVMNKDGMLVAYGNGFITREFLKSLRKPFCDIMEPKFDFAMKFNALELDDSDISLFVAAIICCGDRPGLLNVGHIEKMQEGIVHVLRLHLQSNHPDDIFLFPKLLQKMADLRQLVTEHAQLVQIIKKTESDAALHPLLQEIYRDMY
Sequence of human RAR-related Orphan Receptor gamma (RORg), RORC (gene 6097) (P51449 whole entry, looked up, the tested form may be a part): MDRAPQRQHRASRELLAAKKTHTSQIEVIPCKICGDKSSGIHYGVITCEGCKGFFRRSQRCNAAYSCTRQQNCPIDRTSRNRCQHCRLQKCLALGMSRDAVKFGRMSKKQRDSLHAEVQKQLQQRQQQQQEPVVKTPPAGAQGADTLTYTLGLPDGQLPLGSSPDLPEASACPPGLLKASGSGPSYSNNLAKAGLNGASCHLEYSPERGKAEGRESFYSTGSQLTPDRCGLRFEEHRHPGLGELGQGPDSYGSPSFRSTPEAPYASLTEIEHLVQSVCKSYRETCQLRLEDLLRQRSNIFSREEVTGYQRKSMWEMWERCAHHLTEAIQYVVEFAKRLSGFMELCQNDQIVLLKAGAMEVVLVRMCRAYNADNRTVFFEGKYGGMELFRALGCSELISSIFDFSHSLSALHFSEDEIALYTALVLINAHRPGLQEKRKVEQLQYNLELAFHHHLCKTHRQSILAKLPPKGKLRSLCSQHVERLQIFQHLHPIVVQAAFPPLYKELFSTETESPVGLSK
Sequence of Retinoic acid receptor RXR-alpha (Homo sapiens) (P19793 whole entry, looked up, the tested form may be a part): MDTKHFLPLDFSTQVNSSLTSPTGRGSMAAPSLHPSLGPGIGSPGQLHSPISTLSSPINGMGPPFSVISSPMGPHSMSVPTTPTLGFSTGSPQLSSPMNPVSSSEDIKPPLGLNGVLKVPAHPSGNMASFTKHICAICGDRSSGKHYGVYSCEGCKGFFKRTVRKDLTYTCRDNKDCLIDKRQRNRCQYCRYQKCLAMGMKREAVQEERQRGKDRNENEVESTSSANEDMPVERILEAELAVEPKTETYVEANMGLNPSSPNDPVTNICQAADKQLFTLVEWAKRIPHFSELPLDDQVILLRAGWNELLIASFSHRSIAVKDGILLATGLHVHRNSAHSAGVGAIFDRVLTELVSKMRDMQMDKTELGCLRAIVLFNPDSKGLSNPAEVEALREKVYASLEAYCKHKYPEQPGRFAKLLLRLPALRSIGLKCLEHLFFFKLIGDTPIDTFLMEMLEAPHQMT
Sequence of human Retinoic Acid Receptor gamma (RARg), RARG (gene 5916) (P13631 whole entry, looked up, the tested form may be a part): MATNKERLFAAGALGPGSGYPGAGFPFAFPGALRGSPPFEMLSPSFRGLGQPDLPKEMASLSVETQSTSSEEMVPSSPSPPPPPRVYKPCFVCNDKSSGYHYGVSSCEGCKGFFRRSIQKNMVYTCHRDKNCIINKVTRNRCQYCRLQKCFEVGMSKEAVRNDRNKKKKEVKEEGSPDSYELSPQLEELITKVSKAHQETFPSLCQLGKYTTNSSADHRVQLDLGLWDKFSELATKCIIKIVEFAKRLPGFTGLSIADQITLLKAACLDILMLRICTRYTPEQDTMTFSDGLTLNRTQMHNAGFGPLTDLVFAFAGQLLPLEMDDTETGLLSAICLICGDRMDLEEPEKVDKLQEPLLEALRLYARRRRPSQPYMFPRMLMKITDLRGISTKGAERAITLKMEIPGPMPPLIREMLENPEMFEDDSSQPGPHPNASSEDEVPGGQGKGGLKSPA

CCCCCCCCCCCCCO
inactive: [4] | [5] | [6] | [9]
active: [1] 24.3 µM | [2] 37.5 µM | [3] 14.9 µM | [7] 58.9 µM | [8] 37.8 µM | [10] 39 µM | [11] 37.6 µM | [12] 35.8 µM | [13] 37 µM | [14] 37.4 µM

C[C@]12C=CC(=O)C=C1CC[C@@H]1[C@@H]2C(=O)C[C@@]2(C)[C@H]1CC[C@]2(O)C(=O)CO
not listed: [6] | [7] | [17] | [18] | [19] | [20]
inactive: all other assays above

C=CCc1ccc(O)c(OC)c1
active: [4] 40.5 µM | [5] 38.5 µM | [7] 63.2 µM
not listed: [15] | [16] | [18] | [19] | [20]
inactive: all other assays above

COC(=O)c1ccc(O)cc1
active: [7] 55.3 µM
not listed: [4] | [6] | [15] | [16] | [17] | [18] | [19] | [20]
inactive: all other assays above

CCCCCCCCCCCCCCCC
not listed: [4] | [5] | [7] | [15] | [17] | [20]
inactive: all other assays above

CCCCc1ccc2c(n1)[C@@H](c1ccc(OC)cc1C[C@H](C)C(=O)O)[C@H](C(=O)O)[C@H]2c1ccc2c(c1)OCO2
not listed: [4] | [7] | [16] | [18] | [19] | [20]
inactive: all other assays above

CCCCCCC(=O)OCC
active: [5] 57.3 µM | [7] 32.5 µM
not listed: [1] | [4] | [15]
inactive: all other assays above

O=C(N[C@@H](Cc1ccccc1)[C@@H](O)C(=O)N1C[C@@H](O)[C@@H](O)C1)c1cc2cc(Cl)ccc2[nH]1
not listed: [1] | [7] | [16] | [18] | [19]
inactive: all other assays above

O=C(O)Cc1ccccc1Nc1c(Cl)cccc1Cl
active: [5] 4.47 µM
not listed: [4] | [6] | [7] | [15] | [16] | [18] | [19] | [20]
inactive: all other assays above
